Experimental findings from PubChem BioAssay AID504467 (National Center for Advancing Translational Sciences (NCATS), 2011) are described below.

Each structure is given as a SMILES string. About 7,700 (2.3%) of roughly 330,000 compounds were called active. Where a call stands in place of a potency, no number is given. Roughly 26% stayed inconclusive and do not appear here. Calls come from the whole dose curve; as a rule, active = well fitted inhibition curve with a large enough effect; inconclusive = small, poorly fitted or top-dose-only effect, or effect the other way; inactive = flat fitted curve, though single readings scatter. The sample as a whole holds a higher share of actives than the screen did.
Potency is the fitted concentration of half-maximal effect.

This test is described as follows: qHTS screen for small molecules that inhibit ELG1-dependent DNA repair in human embryonic kidney (HEK293T) cells expressing luciferase-tagged ELG1. Note: nearly all actives have a fitted effect of over 55% in size. The note with it: HEK293T ELG1-luciferase reporter, luminescence, 16 h, DNA damage induced by 5-fluorouridine; series mostly up to 46.1 µM. Summed up:
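Step one: seed 2,000 cells per well. Step two: pin-transfer compound or DMSO alongside 5-fluorouridine. Step three: incubate 16 hr, 37 °C, 5% CO2. Step four: add ONE-Glo, wait 30 min, read luminescence.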
Background: qHTS replaces the single test concentration by a dilution series.
Regarding `Cc1nn(-c2ccccc2)c2c1c(C)c(CCC(=O)NCC1CCCO1)c(=O)n2C` (stereo unspecified), the Potency result is “inactive”.

As for `CCOC(=O)c1c(-c2ccc(C)cc2)csc1/N=C(\C)C1=C(O)c2ccccc2C1=O`, the Potency was 7.3 µM (active).

With `COc1cccc(C2CC(c3ccccc3)=NN2S(=O)(=O)c2ccccc2)c1OC` (stereo unspecified), the Potency entry was “inactive”.

`CC(C)C(NC(=O)c1c(F)cccc1F)C(=O)NNC(=O)c1ccccc1` (stereo unspecified): the Potency entry is “inactive”.

Regarding `Cc1ccccc1CNC(=O)CCC(=O)N1Cc2ccccc2Oc2ncccc21`, the Potency entry was “inactive”.

Take `Cc1cccn2c(=O)c(/C=C3\SC(=S)N(CC(C)C)C3=O)c(NCCCOC(C)C)nc12`: the Potency entry was “inactive”.

Consider `COc1ccc(-c2cc(C(F)(F)F)nc(SCC(=O)Nc3ccc4c(c3)OCO4)n2)cc1OC`, for which the Potency result is “inactive”.

Turning to `CCOc1ccc(NC(=O)CN(C)C(=O)c2cccc(S(=O)(=O)N3CCCC3)c2)cc1OCC`, the Potency entry is “inactive”.

With `COc1ccc(C)cc1NC(=O)CN(C)S(=O)(=O)c1ccc2c(c1)n(C)c(=O)c(=O)n2C`, the Potency result was “inactive”.

For `CCOc1ccc(S(=O)(=O)Nc2ccc(S(=O)(=O)Nc3cc(OC)ccc3OC)cc2)cc1`, the Potency entry was “inactive”.

Regarding `CC1Oc2ccccc2N(Cc2cccnc2)C1=O` (stereo unspecified), the Potency entry is “inactive”.

For the compound `CCOC(=O)[C@@H]1[C@H]2COc3ccc(Br)cc3[C@H]2N2C(=O)N(c3ccc(C)cc3)C(=O)[C@@]12C`, the Potency entry is “inactive”.

For the compound `COc1ccc(CNC(=O)COC(=O)c2sccc2C)cc1OC`, the Potency entry was “inactive”.

As to `Cc1cc(=O)[nH]c(SCC(=O)N2c3ccccc3CC2C)n1` (stereo unspecified), the Potency entry is “inactive”.

`O=C(CSc1nc2[nH]ncc2c(=O)n1-c1ccccc1)N1CCCc2ccccc21`: the Potency result was “inactive”.

For `Cc1cccc(NS(=O)(=O)c2ccc(C)c(C(=O)NCC(c3ccccc3)N(C)C)c2)c1` (stereo unspecified), the Potency entry is “inactive”.

`CC(C)[C@H](NC(=O)N1CCn2c1nc1ccccc12)C(=O)NCCc1ccccc1`: the Potency entry is “inactive”.

`O=C(CSCc1ccc(Cl)cc1)N1CCN(Cc2ccc3c(c2)OCO3)CC1`: the Potency was 20.6 µM (active).

`CCN1C(=O)[C@@H]2[C@@H](c3ccc(-c4ccccc4)cc3)N3CCCC[C@@]3(C(=O)OC)[C@@H]2C1=O`: the Potency entry is “inactive”.

Consider `C=CC(COCc1ccccc1)N(CC(=O)OC)S(=O)(=O)c1cc(Br)ccc1OC` (stereo unspecified), for which the Potency entry was “inactive”.

With `O=C(CSc1nnc(COc2ccc(Cl)cc2)n1Cc1ccco1)N1CCNC1=O`, the Potency result was “inactive”.

For `CCN(C(=O)COC(=O)CCOc1cccc(C)c1)c1c(N)n(Cc2ccccc2)c(=O)[nH]c1=O`, the Potency entry was “inactive”.

Take `O=C(c1cc2ccccc2o1)N1CCN(Cc2ccccc2)CC1`: the Potency entry is “inactive”.

Take `COc1cc(OC)cc(-c2c(-c3cccs3)c3cc(-c4ccc(OC)cc4F)ccc3n2C)c1`: the Potency entry was “inactive”.

Take `Cc1ccccc1CSCCNC(=O)c1ccc(Cl)c(S(=O)(=O)N2CCOCC2)c1`: the Potency was 18.4 µM (active).

Regarding `CSc1ccccc1C(=O)OCC(=O)N1CCN(C(C)=O)CC1`, the Potency entry was “inactive”.

For `C/C(Cl)=C\Cn1c(Nc2cccc(C)c2)nc2c1c(=O)n(C)c(=O)n2C`, the Potency was 9.2 µM (active).

In the case of `COc1ccc(C(=O)O)cc1S(=O)(=O)NC1CCN(Cc2ccccc2)CC1`, the Potency entry is “inactive”.

As for `Cc1ccc(C)c(-c2nnc(NC(=O)CS(=O)(=O)c3ccccc3)o2)c1`, the Potency result was “inactive”.

In the case of `CCCOc1ccc(C2=CSC3=NCCN23)cc1Cl`, the Potency entry is “inactive”.

Take `COc1ccc(NS(=O)(=O)c2ccc(C)c(C(=O)N(C)Cc3ccc(OC)cc3OC)c2)cc1`: the Potency entry is “inactive”.

As to `Cc1cc(Nc2ccc(Cl)cc2)nc(N2CCOCC2)n1`, the Potency result is “inactive”.

As to `CC(=O)NC(Cc1c[nH]c2ccccc12)C(=O)O` (stereo unspecified), the Potency entry was “inactive”.

Regarding `O=Cc1cn(Cc2ccccc2)nc1-c1cccnc1`, the Potency entry was “inactive”.

Consider `O=C(C1CCN(C2CCN(Cc3ccc4cc(F)ccc4n3)CC2)CC1)N1CCCC1`, for which the Potency was 13 µM (active).

As to `CCc1ccc(NC(=O)CN2C(=O)COc3ccc(S(=O)(=O)N4CCCC4)cc32)cc1`, the Potency entry is “inactive”.

For the compound `COc1cccc(NC(=O)CN(C)C(=O)Cc2ccc(Cl)cc2Cl)c1`, the Potency result was “inactive”.

As for `COc1ccc(NC(=O)N2CCCC(c3nc(-c4ccc(F)cc4)no3)C2)cc1` (stereo unspecified), the Potency entry was “inactive”.

Consider `COc1ccc(C)cc1NC(=O)CN1c2cccc3cccc(c23)S1(=O)=O`, for which the Potency result was “inactive”.

As for `NCCN1CCN2C(=O)CN(C(=O)c3ccccc3)CC12` (stereo unspecified), the Potency entry is “inactive”.

In the case of `Cc1ccc(OCC(O)CN2CCN(CC(O)COc3ccc(C)cc3Cl)CC2)c(Cl)c1` (stereo unspecified), the Potency entry is “inactive”.

`Cc1cccc(OCC(=O)Nc2ccc(NC(=O)c3ccco3)c(C)c2)c1`: the Potency entry was “inactive”.

Turning to `O=C1C(=O)N(CCN2CCOCC2)C(c2cccc(Cl)c2)/C1=C(/O)c1ccc2c(c1)OCO2` (stereo unspecified), the Potency result is “inactive”.

As for `COc1ccc(C(CNC(=O)c2ccc(S(=O)(=O)Nc3ccccc3C)cc2)N2CCOCC2)cc1` (stereo unspecified), the Potency result is “inactive”.

For `CCN(CC)S(=O)(=O)c1ccc2[nH]cc(C(=O)NCCc3ccccc3)c(=O)c2c1`, the Potency was 5.8 µM (active).

For the compound `Cc1ccc(/C=N/NC(=O)c2cc3ccccc3cc2O)o1`, the Potency result was “inactive”.

For the compound `O=C(CN1CCc2ccccc21)NC(c1ccccc1)c1ccccc1`, the Potency result is “inactive”.

In the case of `CN(C)S(=O)(=O)c1cccc(NC(=O)Cc2ccsc2)c1`, the Potency result was “inactive”.

Take `O=C(Nc1ccc(F)cc1)C1CCCN(S(=O)(=O)c2ccc(-n3cnnn3)cc2)C1` (stereo unspecified): the Potency result was “inactive”.

Turning to `Cc1ccc(NS(=O)(=O)c2ccc(F)cc2)nc1`, the Potency entry was “inactive”.

As to `O=C(Nc1ccccc1-c1ccccc1)c1cccs1`, the Potency result is “inactive”.

For `CC[C@]12c3[nH]c4ccc(Cl)cc4c3CCN1C(=O)[C@@H](CC(=O)NCCCOC)C[C@@H]2C(=O)N1CCN(C(=O)C2CC2)CC1`, the Potency result is “inactive”.

In the case of `CCCCn1c(N)c(N(CC(C)C)C(=O)c2ccc(-n3c(C)ccc3C)cc2)c(=O)[nH]c1=O`, the Potency result is “inactive”.

`COc1cccc(CNC(=O)C2CCCN(S(=O)(=O)N3CC(C)CC(C)C3)C2)c1` (stereo unspecified): the Potency entry is “inactive”.

As to `COc1ccc(CC(NC(C)=O)C(=O)NC2CCN(C(=O)c3ccc(OC)c(OC)c3)CC2)cc1OC` (stereo unspecified), the Potency result is “inactive”.

With `Fc1ccc2[nH]c3c(N4CCN(Cc5ccc6c(c5)OCO6)CC4)ncnc3c2c1`, the Potency is 13 µM (active).

In the case of `Clc1ccc(C[n+]2cc(-c3ccccc3)n3c2CCC3)cc1`, the Potency is 2.91 µM (active).

Consider `COc1ccc(S(=O)(=O)N2CCOCC2)cc1NC(=O)CSc1nnc(NC2CC2)s1`, for which the Potency result was “inactive”.

With `CCCN(CCC)c1ccc(C(O)c2nnc(-c3ccccc3)o2)cc1` (stereo unspecified), the Potency is 20.6 µM (active).

With `O=C(Nc1cc(Cl)ccc1N1CCOCC1)c1ccc(N2CCCC2=O)cc1`, the Potency entry is “inactive”.

For `CCN(CC(=O)Nc1ccc2c(c1)OCO2)S(=O)(=O)c1ccccc1`, the Potency result is “inactive”.

With `COc1ccc(OC)c(C(=O)c2ccc(Cl)cc2)c1`, the Potency entry was “inactive”.

For `COc1ccc(C(C(=O)NCC2CCCO2)N(C(=O)Cn2nnc3ccccc32)c2ccc(NC(C)=O)cc2)cc1OC` (stereo unspecified), the Potency entry is “inactive”.

As for `CCOC(=O)N1CCN(CC(=O)Nc2ccc(F)cc2)CC1`, the Potency entry is “inactive”.

As to `Cc1c(NC(=O)CSc2nnc(-c3cccnc3)n2N)c(=O)n(-c2ccccc2)n1C`, the Potency entry is “inactive”.

In the case of `COc1cc(C2CC(=O)Oc3cc(OC)c(OC)c(OC)c32)cc(OC)c1OC` (stereo unspecified), the Potency result is “inactive”.

Take `COc1ccc(-c2cc(C(=O)N(C)Cc3ccccc3)c3ccccc3n2)cc1`: the Potency is 23.1 µM (active).

For the compound `COc1ccccc1N1CCN(C(=O)c2cc3c(-c4ccc(Cl)cc4)nn(C)c3s2)CC1`, the Potency was 11.6 µM (active).

Take `CNC(=O)c1sc(Nc2ccc(OCc3ccccc3)cc2)nc1C`: the Potency was 8.2 µM (active).

Regarding `CCCSc1ccc([C@H]2N[C@@](Cc3ccccc3)(C(=O)OC)[C@H]3C(=O)N(C)C(=O)[C@@H]23)cc1`, the Potency result is “inactive”.

`COc1ccccc1NC(=O)c1cc(Cl)nc2ccccc12`: the Potency entry is “inactive”.

As for `Cc1noc(/C=C/c2ccco2)c1S(=O)(=O)N1CCC(C(=O)Nc2ccc(Cl)cn2)CC1`, the Potency was 5.8 µM (active).

Take `Cc1ccc(C)c(N2CCN(C(=O)CCCn3c(=O)c4cccn4c4cccnc43)CC2)c1`: the Potency is 18.3 µM (active).

As to `CCCSC(=S)NC1CCS(=O)(=O)C1` (stereo unspecified), the Potency is 23.1 µM (active).

Consider `O=C(c1ccccc1-c1ccccc1)N1CCOCC1`, for which the Potency entry is “inactive”.

As for `CCOC(=O)N1CCN(C(=O)c2ccc(S(=O)(=O)Nc3cccc(C(F)(F)F)c3)cc2)CC1`, the Potency entry was “inactive”.

On to `COc1ccc(N2CCN(C(=O)c3ccccc3NC(=O)C3=C(C)OCCS3)CC2)cc1`, for which the Potency result was “inactive”.

As for `CCOC(CNC(=O)C1CCN(S(=O)(=O)c2ccc3nc4c(c(C(=O)O)c3c2)CC(C)CC4)CC1)OCC` (stereo unspecified), the Potency entry is “inactive”.

As for `Cc1ccc(C(=O)NCC(=O)O)cc1S(=O)(=O)N1CCCCC1`, the Potency entry was “inactive”.

In the case of `CCCN(CCC)c1nc2c(C)cccn2c(=O)c1/C=C1/SC(=S)N(Cc2ccco2)C1=O`, the Potency result was “inactive”.

In the case of `O=C(CSc1nc2nccnc2c(=O)n1Cc1cccs1)Nc1ccccc1F`, the Potency result is “inactive”.

Take `Cc1ccc(N(CC(=O)Nc2cccc(N(C)S(C)(=O)=O)c2)S(C)(=O)=O)cc1`: the Potency was 6.51 µM (active).

For `CCOC(=O)N1CCN(Cc2nc3c(c(=O)n(C)c(=O)n3C)n2Cc2ccccc2)CC1`, the Potency is 10.3 µM (active).

`COc1ccc(NC(=O)C2CCCN(S(=O)(=O)c3cccc4cccnc34)C2)cc1OC` (stereo unspecified): the Potency is 20.6 µM (active).

Take `CCc1ccc(NC(=O)Cn2nnc(C(=O)NCc3ccc(OC)cc3)c2N)cc1`: the Potency entry is “inactive”.

In the case of `COc1ccc(CCNc2nc(C)cc(C)n2)cc1OC`, the Potency result was “inactive”.

In the case of `Cc1[nH]c(=O)c(C(=O)/C=C/c2ccccc2)c2c1CCCC2`, the Potency is 8.2 µM (active).

`O=C(C1CCC(=O)N(C2CC2)C1)N1CCN(c2ccc(Cl)cc2)CC1` (stereo unspecified): the Potency result was “inactive”.

In the case of `CCOC(=O)N1CCN(Cc2nnc(-c3ccccc3Cl)o2)CC1`, the Potency result is “inactive”.

As to `O=C(c1cn(-c2ccccc2)nc1-c1cccnc1)N1CCCCC1`, the Potency result was “inactive”.

Regarding `CC(C)C(=O)NC(=S)Nc1ccccc1F`, the Potency result was “inactive”.

Take `CCOC(=O)c1c(C)[nH]c(C)c1S(=O)(=O)N(C)CC(=O)Nc1ccccc1C`: the Potency result was “inactive”.

Take `CC(=O)Oc1ccc2c(=O)oc(-c3ccc([N+](=O)[O-])cc3)nc2c1`: the Potency result was “inactive”.

With `O=C(Cc1cc(=O)[nH][nH]1)N/N=C/c1ccccc1[N+](=O)[O-]`, the Potency result was “inactive”.

Take `CCOC(=O)c1[nH]c2ccc(OC)cc2c1NC(=O)N1CCOCC1`: the Potency entry was “inactive”.

On to `CC(=O)c1cccc(NC(=O)c2ccncc2)c1`, for which the Potency entry is “inactive”.
